Mm-Cpn inhibitor – Inhibitors of TCP-1 ring complex (TRiC) of Methanococcus maripaludis (MmCpn): qHTS. Chaperonin Mm-Cpn (Methanococcus maripaludis). purified Mm-Cpn ATPase, ADP Transcreener TR-FRET. Potency, µM (doses to about 76.9 µM), for the others: at the highest dose activity, negative = inhibition, hits mostly inhibitors. 330,000 tested, 0.031% active. AID 504842, 2011; further: potency means the concentration at half of the fitted maximal effect; on the % scale 0 is the no-effect control and ±100 the full control effect; nearly all actives have a fitted effect of over 80% in size
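ATPase turnover read by TR-FRET ADP competition (Eu cryptate antibody/ADP-d2, 665/590 nm): 10uM ATP final, 25nM Mm-CPN final, 30 min 37degC after 10-min compound preincubation, pH 7.4 Tris/KCl/MgCl2/DTT buffer.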
Anesthetic bind – qHTS Assay for Identification of Novel General Anesthetics | apoferritin/1-aminoanthracene competitive binding, fluorescence | Potency, µM (top dose mostly 77.5 µM), for the others: at the top dose activity change, negative = displacement, actives largely listed as inhibitors | 350,000 tested, 0.074% active | Ferritin light chain (Equus caballus), P02791; further: potency means the concentration at half of the fitted maximal effect; on the % scale 0 is the no-effect control and ±100 the full control effect; nearly all actives have a fitted effect of over 20% in size
Target sequence (P02791 2-175 limits assumed): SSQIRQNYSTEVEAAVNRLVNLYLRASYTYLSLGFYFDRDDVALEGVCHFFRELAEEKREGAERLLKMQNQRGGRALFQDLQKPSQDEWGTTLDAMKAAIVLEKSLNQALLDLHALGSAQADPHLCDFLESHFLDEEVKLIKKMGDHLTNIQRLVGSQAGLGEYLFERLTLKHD
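Concentration-response curves derived by four-parameter Hill fitting of normalized fluorescence, where compounds displaced 1-AMA from 10 uM horse apoferritin following a brief 10 min room-temperature incubation; propofol titration acted as positive control.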
A-T KAP1 phos – qHTS Assay for Identifying a Potential Treatment of Ataxia-Telangiectasia; F2112 A-T fibroblasts, KAP-1 phosphorylation AlphaLISA; neocarzinostatin DNA damage 30 min before lysis; Potency, µM (highest dose often 57.5 µM), for the others: at the highest dose activation, usual class: activators; 320,000 tested, 0.19% active; further: potency means the concentration at half of the fitted maximal effect; % of control where 0% means no effect; nearly all actives have a fitted effect of over 45% in size
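ATM-like activity read as KAP-1 phosphorylation via AlphaLISA donor/acceptor antibody pairs after lysis and 6 hr at 25C. Cells were ATM-null patient fibroblasts (F2112, hTERT), dosed 60 min, then exposed to the DSB inducer NCS for 30 min.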
CCT chaperon mod – High-Throughput Screening for Modulators of Cytosolic Chaperonin Activity | purified chaperonin ATPase assay, HTRF ADP detection, 30 min | activity change, % (no concentration beside the values), hits read low | 360,000 tested, 0.3% active | AID 651819, 2012; in the data active means activity change below about -30%; further: on the % scale 0 is the no-effect control and ±100 the full control effect
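TRiC (40 or 20 nM final, by batch activity) in 30 mM Tris pH 7.4, 100 mM KCl, 5 mM MgCl2, 1 mM DTT was treated with compound at 76 uM single dose, then 10 uM ATP, 30 min at 37 °C. ADP was read by HTRF Transcreener.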
An asterisk follows results filed as active; u = inconclusive; x = no result given; [ ] = remark or other dose. Sampled rows, rich in hits. Any-hit rate of the full collection: about 0.47%. Unless noted, the call rests on the fitted dose curve; in most records, active means well fitted curve in the direction sought with a large enough effect; inconclusive means small, poorly fitted or top-dose-only effect, or another doubt; inactive means no such curve, though single readings can be large; an effect the other way counts as inactive or inconclusive.

SMILES	Mm-Cpn inhibitor	Anesthetic bind	A-T KAP1 phos	CCT chaperon mod
Nn1c(SCC(=O)Nc2ccc(F)c(F)c2)nnc1C1CCCCC1	1.8%	4.47µM*	x	-1.4
COc1cccc(-c2nnc3n2N=C(c2c(OC)cccc2OC)CS3)c1	x	-13.4%	x	x
COc1cccc(/C=N/n2cnc3c(cnn3-c3ccccc3)c2=O)c1	1.0%	-5.4%	39.8µM*	-2.8
CC1CC(C)CN(C(=O)c2ccncc2)C1 (stereo unspecified)	0.3%	-22.7%	3.7%	-37.8*
CO[C@H]1COC(=O)C/C=C\[C@@H](C)COC(=O)[C@@H](CCSC)NC(=O)C/C=C\[C@@H]1C	x	-4.7%[15.3 µM]	x	x
CCCN1CCC(NC(=O)CCc2nnc(-c3ccccc3)o2)CC1	0.4%	-8.3%	5.0%	-70.0*
O=C(Nc1ccc2nc(SCC(=O)N3CCOCC3)sc2c1)c1cccc(Br)c1	x	-0.8%	x	x
CN1CCN(/C=N/C2=C(C#N)C(c3ccccc3)C3=C(CC(C)(C)CC3=O)O2)CC1 (stereo unspecified)	0.2%	-12.4%	-11.3%	-34.3*
O=C(COC(=O)c1cc(S(=O)(=O)N2CCOCC2)c(Cl)cc1Cl)NCc1ccco1	0.0%	x	-9.7%	-1.1
O=c1n(-c2ccccc2)c(=O)n2n1CC[C@H]1/C(=N\OCc3ccccc3)[C@H]3O[C@@H]3[C@@H](O)[C@@H]12	x	-8.9%[15.3 µM]	x	x
CC(C)Sc1nc2c(cnn2-c2ccccc2)c(=O)[nH]1	-0.4%	-8.7%	10.3%	-46.6*
CN(C)CCN(Cc1ccccc1)S(=O)(=O)c1ccc2[nH]c(=O)ccc2c1	x	-15.0%	x	x
Cc1cc(Cl)c2oc(C(=O)N3CCOCC3)c(C)c2c1	x	x	x	-35.2*
CC1(C)C2CCC1(C)C(OC(=O)c1ccccc1C(=O)O)C2 (stereo unspecified)	-1.8%	-14.0%	7.4%	0.5
CCCN(CCC)C(=O)Cn1c(=O)n(-c2ccc(OC)cc2OC)c(=O)c2c3c(sc21)CCC3	x	-6.9%	x	x
Cc1nn(C)c2c1c(-c1ccccc1)cc(=O)n2CC(=O)NC(C)c1ccccc1 (stereo unspecified)	x	-1.3%	x	x
COC(=O)c1ccc(Cl)cc1NC(=O)N1CC=C(c2c[nH]c3ccccc23)CC1	x	53.2%	x	x
Cc1cnc(C(=O)OCC(=O)C23CC4CC(CC(C4)C2)C3)cn1	-0.6%	u	1.0%	-0.9
CC[C@H](C)[C@H](NC(=O)[C@H](C)NC(=O)[C@H](Cc1cnc[nH]1)NC(=O)[C@@H]1CCCN1C(=O)CNC(=O)[C@H](CC(C)C)NC(=O)[C@H](CC(C)C)NC(=O)[C@H](Cc1ccc(O)cc1)NC(=O)CNC(=O)[C@H](C)NC(=O)[C@H](CO)NC(=O)[C@H](CC(N)=O)NC(=O)[C@H](CC(C)C)NC(=O)[C@@H](NC(=O)[C@H](Cc1c[nH]c2ccccc12)NC(=O)CN)[C@@H](C)O)C(=O)O	x	-0.6%	x	x
Cc1ccc(-c2ccc(=O)n(Cc3c(F)cccc3Cl)n2)cc1	-5.4%	-0.3%	8.3%	-1.8
COc1ccccc1N1CCN(C(=O)c2ccc(Cn3c(=S)[nH]c4cc5c(cc4c3=O)OCO5)cc2)CC1	-4.0%	-4.8%	2.5%	-31.0*
CCC(C=C[C@@H]1OC(=O)C=C[C@H]1C)=C[C@H](C)CC=CC(C)=C[C@@H](C)C(=O)[C@@H](C)[C@H](O)[C@@H](C)CC(C)=CC(=O)O	x	13.4%[3.34 µM]	x	x
Cc1nc2sc3c(c2c(=O)n1N)CCC3	3.0%	-9.6%	5.9%	1.5
CCOc1ccc(C2C(=O)N(C3CCCCC3)CC(=O)N2C2CCCC2)cc1OC (stereo unspecified)	x	-5.9%	x	x
Cc1ccc(N(C(=O)c2csnn2)C(C(=O)NCc2ccccc2)c2ccccn2)cc1 (stereo unspecified)	-0.7%	-12.0%	4.3%	-0.3
SMILES	Mm-Cpn inhibitor	Anesthetic bind	A-T KAP1 phos	CCT chaperon mod
O=C(C1CCN(S(=O)(=O)Cc2ccccc2)CC1)N1CCN(c2cccc(C(F)(F)F)c2)CC1	x	-5.7%	x	x
CCOC(=O)c1ccc(N2C(=O)CC(N3CCC(Nc4ccc(F)cc4)CC3)C2=O)cc1 (stereo unspecified)	-4.2%	-7.7%	-3.7%	-64.6*
Cc1cc(-c2ccc(N=Nc3c(S(=O)(=O)O)cc4cc(S(=O)(=O)O)cc(N)c4c3O)c(C)c2)ccc1N=Nc1c(S(=O)(=O)O)cc2cc(S(=O)(=O)O)cc(N)c2c1O	31.6µM*	x	-44.6%	x
Oc1[nH]c2c(Cl)cc(Cl)cc2c1N=NC(=S)NCC1CCCO1 (stereo unspecified)	-0.4%	-3.7%	-3.4%	-39.8*
CSCC(=O)N1CCC(CCC(=O)NC2CC2)CC1	-0.3%	-4.0%	-0.5%	-53.0*
O=C(NC(=O)c1c(F)cccc1F)Nc1ccccc1SC(F)F	0.9%	-11.8%	10µM*	0.5
COc1cc2c(c(O)c1OC)-c1c(cc(OC)c(OC)c1OC)C[C@@H](C)[C@@H](C)C2	0.1%	-19.7%	20µM*	-2.1
COC(=O)CSc1nc(C(C)C)nc2ccccc12	-9.1%	-15.6%	14.5%	0.7
C(=N\n1cnnc1)/c1cccc(OCCOc2ccccc2)c1	-0.1%	-13.5%	-0.9%	-84.0*
COCCNC(=O)c1c[nH]c2ccc(S(=O)(=O)N(C)c3ccc(C)c(C)c3)cc2c1=O	-3.2%	-3.7%	7.08µM*	-2.0
CCCNC(=O)CN1C(=O)COc2ccc(S(=O)(=O)N3CCC(C)CC3)cc21	x	-18.2%	x	x
CCN1CCCC1CNS(=O)(=O)c1ccc(Br)cc1 (stereo unspecified)	0.7%	33.6%	2.82µM*	-4.0
O=C1CCc2cc(S(=O)(=O)Nc3cccc(F)c3)cc3c2N1CC3	-4.1%	x	1.1%	3.2
O=C(Nc1ccccc1)c1c(F)cccc1F	3.5%	-10.1%	9.7%	-1.2
O=C(NCc1ccco1)c1cc(S(=O)(=O)N2CCOCC2)c(Cl)cc1Cl	1.5%	-10.5%	-3.5%	-67.4*
N#Cc1c(Sc2ncc(C(F)(F)F)cc2Cl)nsc1C/C=N\OCc1ccccc1Br	-9.2%	14.1µM*	x	1.2
O=C(NCCc1ccc(Cl)cc1)C(=O)NCC(c1ccc2c(c1)OCO2)N1CCOCC1 (stereo unspecified)	x	33.3%	x	x
Cn1c(=O)n(-c2ccc(Br)cc2F)c(=O)c2sc3ccccc3c21	x	-2.0%	x	x
CC1(C)CC(=O)C2=C(C1)OC(/N=C/N1CCCC1)=C(C#N)C2c1ccccc1 (stereo unspecified)	0.4%	-0.5%	-3.0%	-8.3
Cn1nnc2sc3c(c2c1=O)CCCC3	-1.7%	31.6µM*	-3.6%	1.4
Cc1ccc2nc(Nc3ccc(Br)cc3)nc(-c3ccccc3)c2c1	x	-4.5%	x	x
CCn1c2c(c3cc(OCC(C)C)ccc31)CCCC2=O	-4.9%	-11.5%	31.6µM*	-8.4
Cc1ccc(CN2C(=O)SC(Nc3ccc(Cl)cc3)C2=O)cc1 (stereo unspecified)	x	-23.7%	x	x
CCN(CC)C(=O)Cn1cc(C(=O)C(=O)N(C)C2CCN(C)CC2)c2ccccc21	1.1%	-4.9%	4.8%	-89.6*
C=CCN(c1ccccc1)S(=O)(=O)c1ccc2[nH]cc(C(=O)NCCOC)c(=O)c2c1	-2.3%	5.2%	-1.9%	-1.2
O=c1c2cc(Br)ccc2nc(-c2ccccc2)n1O	-2.3%	-1.4%	0.708µM*	-1.8
CCCNC(=O)C(Cc1ccccc1C)NC(=O)c1ccc(C#N)cc1 (stereo unspecified)	0.8%	x	6.2%	-38.4*
